Source: publication PMC4336329 (PLoS ONE, 2015)
The campaign covered roughly 310,000 compounds. About 14,000 (4.5%) showed an effect of 50% or more. Effects have a minus sign here. The full list was thinned out, with strong results kept by preference.

target: human ether-à-go-go-related gene (hERG) potassium channel (human, UniProt Q12809); test: primary screen, population patch clamp on CHO cells stably expressing hERG; higher = less effect of the substance
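Also: peak tail current of the secondary pulse compared with the same well before compound.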

Chain of human ether-à-go-go-related gene (hERG) potassium channel (Q12809 whole entry, looked up): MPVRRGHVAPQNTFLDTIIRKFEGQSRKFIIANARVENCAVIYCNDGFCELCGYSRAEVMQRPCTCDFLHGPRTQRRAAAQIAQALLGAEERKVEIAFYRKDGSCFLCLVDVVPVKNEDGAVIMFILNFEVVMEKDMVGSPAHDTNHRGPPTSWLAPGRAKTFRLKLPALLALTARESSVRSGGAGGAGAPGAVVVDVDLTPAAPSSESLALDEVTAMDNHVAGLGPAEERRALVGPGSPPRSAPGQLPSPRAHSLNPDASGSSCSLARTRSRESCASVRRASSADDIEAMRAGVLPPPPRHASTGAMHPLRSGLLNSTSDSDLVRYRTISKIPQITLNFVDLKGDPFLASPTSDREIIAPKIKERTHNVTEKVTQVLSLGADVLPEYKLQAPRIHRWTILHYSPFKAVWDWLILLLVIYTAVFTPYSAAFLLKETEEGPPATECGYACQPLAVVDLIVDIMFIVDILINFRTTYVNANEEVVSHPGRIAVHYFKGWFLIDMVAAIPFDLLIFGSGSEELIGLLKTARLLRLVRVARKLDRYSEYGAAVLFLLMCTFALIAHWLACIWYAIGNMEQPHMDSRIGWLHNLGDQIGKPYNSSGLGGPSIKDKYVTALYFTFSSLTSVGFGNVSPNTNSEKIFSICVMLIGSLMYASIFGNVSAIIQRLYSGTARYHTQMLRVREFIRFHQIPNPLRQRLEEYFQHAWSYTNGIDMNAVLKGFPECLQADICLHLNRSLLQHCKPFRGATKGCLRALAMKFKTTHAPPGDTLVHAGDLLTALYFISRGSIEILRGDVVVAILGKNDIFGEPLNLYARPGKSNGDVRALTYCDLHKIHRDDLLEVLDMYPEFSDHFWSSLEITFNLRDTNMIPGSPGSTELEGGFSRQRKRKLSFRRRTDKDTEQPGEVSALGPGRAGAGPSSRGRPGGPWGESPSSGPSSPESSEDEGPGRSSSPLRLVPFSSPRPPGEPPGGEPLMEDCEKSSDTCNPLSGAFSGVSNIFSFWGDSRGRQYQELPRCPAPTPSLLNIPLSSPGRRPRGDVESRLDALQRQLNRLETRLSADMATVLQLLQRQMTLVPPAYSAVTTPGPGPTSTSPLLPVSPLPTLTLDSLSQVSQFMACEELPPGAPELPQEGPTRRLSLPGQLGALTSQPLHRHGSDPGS

Row | SMILES | hERG current change (%, negative = inhibition) at 10uM [%]
1 | O=C(c1cccc([N+](=O)[O-])c1)N1CCN(c2ncccn2)CC1 | -8.55
2 | C#C[C@]1(O)CCC2C3CCC4=Cc5oncc5CC4(C)C3CCC21C (some centres unmarked) | -3.2
3 | CC(=O)N(CCS(=O)(=O)c1ccc(Cl)cc1)Cc1cccs1 | -0.348
4 | CCC(C(=O)NC1CCCCC1)N(C(=O)c1snc(C(N)=O)c1N)c1ccc(OC)cc1OC (centres unmarked) | -69.3
5 | CS(=O)(=O)N1CCN(c2ccccc2NC(=O)c2ccc3ccccc3c2)CC1 | -8.76
6 | CCN(CC)CCN(CC(=O)N(C1CCCCC1)C1CCCCC1)C(=O)c1ccco1.O=C(O)C(=O)O | 23.2
7 | O=C1C2C3C=CC(C3)C2C(=O)N1/N=C/c1cn(Cc2ccc(F)cc2)c2ccccc12 (centres unmarked) | 5.84
8 | CCn1cc(C(=O)N2CCCC(N3CCN(c4cccc(C(F)(F)F)c4)CC3)C2)cn1 (centres unmarked) | -29.2
9 | O=C(NCCc1ccccc1)c1ccc(S(=O)(=O)N2CCCC2)cc1 | -5.37
10 | Cc1ccc(C)c(OCCC(=O)OCC(=O)c2c(N)n(C)c(=O)n(C)c2=O)c1 | -55.5
11 | COc1cc2cc(CN(C(=O)Nc3ccccc3)C3CCCC3)c(=O)[nH]c2cc1OC | -44.2
12 | O=C1c2ccccc2C(=O)N1CCCc1nc2ccccc2c(=O)n1CCCn1ccnc1 | -65
13 | CCOC(=O)C1CCCN(C(=S)Nc2ccc(OC)cc2)C1 (centres unmarked) | 5.25
14 | O=C(O)/C=C/c1cn(-c2ccccc2)nc1-c1ccccc1 | 3.71
15 | Cc1ccc(N2C(=O)C3C(C2=O)C(C(=O)c2ccc(Cl)cc2)N2CCCC32)cc1 (centres unmarked) | 2.31
16 | Fc1ccccc1N1CCN(Cc2c(F)cccc2F)CC1 | 7.89
17 | COc1ccc(F)cc1C(=O)C1CCCN(C(=O)c2ccc(C(C)=O)s2)C1 (centres unmarked) | -4.71
18 | CCCCC(CC)CNC(=O)C1CCCN(S(=O)(=O)c2cnc[nH]2)C1 (centres unmarked) | 3.45
19 | COc1ccccc1N1CCN(C(=O)Nc2cccc(Cl)c2)CC1 | -28.2
20 | Cl.O=C(O)c1ccc(Nc2c3ccccc3nc3ccccc23)cc1 | -2.61
21 | CC1CCCN(CCCNC(=O)c2cn(C)c3ccc(S(=O)(=O)N(C)C4CCCCC4)cc3c2=O)C1 (centres unmarked) | -71.4
22 | CCCC(=O)NC(=S)Nc1cccc(NC(=O)c2ccccc2Cl)c1 | -3.15
23 | O=C(Nc1cccc(S(=O)(=O)N2CCCC2)c1)c1ccncc1 | -46.5

Row | SMILES | hERG current change (%, negative = inhibition) at 10uM [%]
24 | Cc1ccc(CNC(=O)COC(=O)c2ccc(Cl)c(N)c2)cc1 | -3.37
25 | O=C(c1cc(COc2ccc(F)c(F)c2)on1)N1CCN(C2CCCCC2)C(=O)C1 | -56.2
26 | Cc1ccc(CNC(=O)C2CCC(=O)N(CCc3ccccc3)C2)s1 (centres unmarked) | -25.7
27 | COc1cccc(NC(=O)CN(C)C(=O)c2ccc(N3CCOCC3)c([N+](=O)[O-])c2)c1 | -37.6
28 | COc1cc(CN2CCN(C(=O)COc3ccccc3)CC2)cc(OC)c1OC | -14.1
29 | O=c1[nH]c(N/N=C/c2ccccc2)nc2ccccc12 | -14.9
30 | Clc1cccc(CSc2nnc(-c3ccccn3)n2Cc2ccco2)c1 | -35.7
31 | O=C(OCCN1CCN(C2=NS(=O)(=O)c3ccccc32)CC1)c1cccc(Br)c1 | -68.6
32 | COC(=O)CNC(=O)c1cc(-c2ccncc2)nc2c(C)c(Cl)ccc12 | -27.9
33 | COCCN(C(=O)/C=C/c1ccccc1)c1nnc(-c2cccnc2)s1 | -9.61
34 | CCN1CCN(c2ccc(S(=O)(=O)N3CCOCC3)cc2NC(=O)c2ccc(C(F)(F)F)cc2)CC1 | -44.2
35 | Cc1cc(N2CCN(C(=O)c3ccco3)CC2)n2ncnc2n1 | -30.3
36 | CCCC(=O)Nc1ccc(N2CCCCC2)cc1 | -8.42
37 | Cc1ccc(S(=O)(=O)N(CC(=O)Nc2ccccc2C(=O)O)c2ccc(Cl)cc2)cc1 | 13.6
38 | Cc1ccc(S(=O)(=O)N(CC(=O)N2CCC(C)CC2)c2ccccc2)cc1 | -26.4
39 | O=C(COC(=O)CCC(=O)c1cccs1)Nc1cc(S(=O)(=O)N2CCOCC2)ccc1Cl | -53.5
40 | Cc1ccccc1NC(=O)COC(=O)Cc1ccsc1 | 12.7
41 | Cn1c(=O)c2c(SC3CCCC3)nc(C3CC3)nc2n(C)c1=O | 18.8
42 | CC(C)CNC(=O)C1CCN(c2ccc(S(=O)(=O)N3CCOCC3)cc2[N+](=O)[O-])CC1 | -38.8
43 | Cc1ccc(C(=O)c2c3ccc(C(F)(F)F)cc3[n+]([O-])n2CCC(N)=O)cc1 | -66.2
44 | CCCS(=O)(=O)N1CCN(S(=O)(=O)c2ccc(F)cc2)CC1 | 10.6
45 | Cn1c(CCN2CCCCCC2)nc2cc(NC(=O)Nc3ccccc3)ccc21 | -35.7
46 | CS(=O)(=O)Nc1ccc(C(=O)NC2CCCCC2)cc1 | -0.845

Row | SMILES | hERG current change (%, negative = inhibition) at 10uM [%]
47 | Cc1cc(C)cc(NC(=O)CN2CCC(NC(=O)c3cccc(F)c3)CC2)c1 | -39
48 | CCCCc1ccc(NC(=O)N2CCN(c3cc(C)nc4ccccc34)CC2)c(C)c1 | -61.6
49 | CCN1CCN(Cc2nc3ccc([N+](=O)[O-])cc3c(=O)n2-c2ccccc2F)CC1 | 17.9
50 | COc1cc([N+](=O)[O-])ccc1NC(=O)COC(=O)CCOc1ccc(C)cc1 | -11.2
51 | COC(=O)c1ccc(Oc2coc3cc(OCc4cnn(-c5ccccc5)c4)ccc3c2=O)cc1 | 7.07
52 | CCCCOc1ccc(NC(=O)C(=O)NCCC2=CCCCC2)cc1 | 2.25
53 | O=C(CCC1CCCC1)N1CCN(C(=O)COc2ccccc2)CC1 | -28.8
54 | COc1cccc(OCCNS(=O)(=O)c2cccc([N+](=O)[O-])c2)c1 | -8.19
55 | CC(C)CN(C(=O)c1ccc(S(=O)(=O)N2CCCC2)cc1)C1CCS(=O)(=O)C1 (centres unmarked) | -3.52
56 | O=C(O)c1ccc(NS(=O)(=O)c2ccc(Cl)c(Cl)c2)cc1O | -1.71
57 | CSc1cccc(CN2CCC(CCC(=O)NC3CC3)CC2)c1 | -62.6
58 | CCOc1ccc(NS(=O)(=O)c2ccc(C(=O)NCC3(N(C)C)CCCCC3)cc2)cc1 | -8.13
59 | Cc1cc(C)n2c(-c3ccccc3Cl)nnc2n1 | -14.8
60 | C/C(=C1/SC(N2CCOCC2)=NC1=O)c1ccc(Br)cc1 | 14.8
61 | CC(=O)c1c(N2CCN(C(=O)c3ccco3)CC2)nc(=S)n(-c2ccccc2)c1C | -1.95
62 | COC(=O)Cc1ccc(NC(=O)c2ccc3c(c2)C(=O)N(Cc2cccnc2)C3=O)cc1 | 5.83
63 | O=C(NC(=S)Nc1ccc(CN2CCOCC2)cc1)c1ccc2c(c1)OCCO2 | -13.9
64 | CCC(=O)c1ccc(OCC(O)CNCCc2ccc(Cl)cc2)cc1 (centres unmarked) | -72.1
65 | N#Cc1c(N)nc2c3c(sc(=N)c2c1N)NC(=O)CC3c1c(F)cccc1Cl (centres unmarked) | -15.7
66 | Cc1ccc(NC(=O)C[n+]2cc(-c3ccc(C)cc3)n3c2CCC3)cc1.[Cl-] | -70
67 | O=C(NNc1ccc([N+](=O)[O-])cc1)C12CC3CC(CC(C3)C1)C2 | 19.5
68 | CCN1CCc2nc3ccccc3c(C(=O)Nc3ccc(C#N)cc3)c2C1 | -71
69 | COc1ccc2nc(C)cc(N3CCN(c4ccccc4)CC3)c2c1 | -66.7

Row | SMILES | hERG current change (%, negative = inhibition) at 10uM [%]
70 | O=C(CSc1nnc(-c2ccccc2)n1C1CCCCC1)N1CCCC1 | -6.76
71 | CC(=O)NC12CC3CC(C1)CC(C(=O)Nc1nc4ccc(F)cc4s1)(C3)C2 | -56.9
72 | CC/C(CC(c1ccccc1)c1c(O)c2ccccc2oc1=O)=N\NC(N)=S (centres unmarked) | 2.2
73 | Cc1ccc(NC(=O)COC(=O)C2CC2(Cl)Cl)cc1C (centres unmarked) | -4.06
74 | COCCNc1ccnc2c(Cl)cccc12 | -81.9
75 | CC(C)C(O)(C#CCN1CCCCC1)C(C)C | -1.16
76 | O=C(NCCCCC(NC(=O)c1ccc([N+](=O)[O-])cc1)C(=O)O)c1ccc([N+](=O)[O-])cc1 (centres unmarked) | -44.7
77 | CCOc1ccc(-n2c(SCc3cc(=O)oc4cc(C)c(C(C)C)cc34)nnc2-c2cccnc2)cc1 | -37.2
78 | Cc1c(Cc2ccccc2)sc(NC(=O)/C=C/c2cccc3ccccc23)c1C(N)=O | 20
79 | O=C(NCCCn1ccnc1)c1cc(-c2ccc(Cl)cc2)nc2ccccc12 | -68.8
80 | CCC(C)(C)n1nnnc1C(c1ccc(OC)c(OC)c1)N1CCN(c2ccc(OC)cc2)CC1.Cl (centres unmarked) | -15.9
81 | Cc1ccc(C)c(N2CCN(CCN3CCCCC3)CC2)c1.Cl | -3.6
82 | O=C(c1ccc(S(=O)(=O)NCc2ccco2)cc1)N1CCN(Cc2ccc3c(c2)OCO3)CC1 | -32.5
83 | O=C1C=C(c2ccc(Cl)cc2)C(=O)N1Nc1ccccc1 | 13.1
84 | C/C(N)=C(/C#N)C(=O)CSc1nc2cc(Cl)ccc2c(=O)n1Cc1ccco1 | 16.8
85 | COC(=O)C1=C(c2ccc(F)cc2OCc2ccccc2)C[C@@H]2CC[C@H]1N2C(=O)NCc1cccc(OC)c1 | 2.72
86 | Nc1nc2n(n1)C(c1cccs1)CC(c1ccc(Br)cc1)N2 (centres unmarked) | -57.5
87 | CCn1cc(C(=O)N2CCOCC2)c(=O)c2cc(S(=O)(=O)N(C)C3CCCCC3)ccc21 | 0.899
88 | COc1ccc(C2C(C(=O)N3CCCC3)c3cc(OC)c(OC)cc3C(=O)N2C)cc1OC (centres unmarked) | 0.414
89 | COc1ccc(S(=O)(=O)N(CC(=O)N2CCOCC2)c2ccc(F)cc2)cc1OC | 10.7
